hNpr1 antagonist: Natriuretic polypeptide receptor (hNpr1) antagonism - Primary qHTS; Atrial natriuretic peptide receptor 1 (Homo sapiens), P16066; HEK293 hNpr1 GloSensor cGMP, ANP-stimulated luminescence; Potency, µM (top dose mostly 46.3 µM), actives largely listed as inhibitors; 76,000 tested, 1.6% active; AID 1347048, 2019; calls by dose curve; note: nearly all actives have a fitted effect of over 60% in size
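HEK293 cells stably expressing human Npr1 and cGMP GloSensor pGS-40F, loaded 2 h with 2% GloSensor reagent, given compound 30 min at room temperature. Luminescence read before and 20 min after 0.1 nM hNppA.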
Luciferase inh: Firefly luciferase inhibition profiling of diverse chemical library using quantitative high-throughput screening. Luciferin 4-monooxygenase (Photinus pyralis), P08659. purified P. pyralis luciferase, luminescence, biochemical. Potency, µM (doses to about 115 µM), usual class: inhibitors. 76,000 tested, 2.5% active; note: nearly all actives have a fitted effect of over 65% in size
Target sequence (P08659 whole entry, looked up): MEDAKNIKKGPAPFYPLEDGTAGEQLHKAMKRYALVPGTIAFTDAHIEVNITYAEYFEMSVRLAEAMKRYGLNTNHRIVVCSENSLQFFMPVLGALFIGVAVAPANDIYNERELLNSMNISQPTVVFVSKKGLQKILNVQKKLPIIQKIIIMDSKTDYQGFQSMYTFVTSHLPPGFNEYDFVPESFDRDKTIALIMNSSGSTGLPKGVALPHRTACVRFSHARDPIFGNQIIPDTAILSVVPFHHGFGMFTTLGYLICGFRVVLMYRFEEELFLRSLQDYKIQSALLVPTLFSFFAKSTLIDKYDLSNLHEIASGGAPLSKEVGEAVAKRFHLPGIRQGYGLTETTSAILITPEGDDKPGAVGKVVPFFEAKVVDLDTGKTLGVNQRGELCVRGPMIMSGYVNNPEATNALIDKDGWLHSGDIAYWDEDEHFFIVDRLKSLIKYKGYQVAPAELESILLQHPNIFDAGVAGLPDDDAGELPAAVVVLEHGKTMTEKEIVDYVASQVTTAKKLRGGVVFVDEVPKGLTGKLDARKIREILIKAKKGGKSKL
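Inhibitors were tested against purified firefly luciferase in a biochemical, low-substrate format (both substrates at 10uM) and luminescence measured with a CCD imager.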
HEK293 tox: Cytotoxic Profiling in HEK 293 Cell Line of Diverse Libraries Using Quantitative High-Throughput Screening. HEK 293 viability, ATP luminescence (CellTiter-Glo), 48-72 h. Potency, µM (doses to about 115 µM), actives largely listed as inhibitors. 94,000 tested, 6.6% active. AID 1345083, 2018; note: nearly all actives have a fitted effect of over 60% in size
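Pintool-delivered compounds were incubated with HEK 293 cells (250 cells/well) at 37 degree Celsius for 48 or 72 hr. ATP-dependent luminescence (CellTiter-Glo) then reported remaining viable cells.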
NIH3T3 tox: Cytotoxic Profiling in NIH 3T3 Cell Line of Diverse Libraries Using Quantitative High-Throughput Screening. NIH 3T3 viability, CellTiter-Glo ATP luminescence, 48-72 h. Potency, µM (top dose mostly 96.7 µM), hits mostly inhibitors. 94,000 tested, 4.3% active. AID 1345082, 2018; note: nearly all actives have a fitted effect of over 55% in size
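Mouse fibroblast NIH 3T3 cells, 400 per well, received compound via pintool and were incubated for 48 or 72 hr prior to CellTiter-Glo ATP luminescence measurement.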
Of the large screens only hits and unclear results are named; the others gave an inactive call. In the library only some 11% were active in any assay of this set; here they are far more common. Unless noted, calls come from the whole dose curve; as a rule, active = well fitted curve in the direction sought with a large enough effect; inconclusive = small, poorly fitted or top-dose-only effect, or another doubt; inactive = no such curve, though single readings can be large; an effect the other way counts as inactive or inconclusive.

CC(=O)Nc1ccc(OCC(=O)NCc2ccccc2F)nc1	none
OCc1ccc(-c2ccc3nnc(-c4ccccn4)n3n2)cc1	NIH3T3 tox 89µM
Cc1ccc(C2Cn3nnc(C(=O)N4CCC(C(=O)Nc5ccc(Cl)c(C)c5)CC4)c3CO2)cc1 (centres undefined)	Luciferase inh 35µM
COc1ccc([C@H]2C[C@@H](O)[C@@H](O)[C@@H]2NCc2cccc(C#N)c2)cc1	NIH3T3 tox 89µM
COCC(=O)N1CCC2(CC1)OC(=O)N(CCOc1ccccc1)C2(C)c1cccnc1 (centres undefined)	NIH3T3 tox 50µM
O=C(NC1CCOC1)C1CCN(c2nccc(Nc3ccccc3F)n2)CC1 (centres undefined)	none (no result: hNpr1 antagonist, Luciferase inh)
Cn1nccc1OCc1cn2c(=O)n(C)cc(-c3cccc(OC(F)(F)F)c3)c2n1	HEK293 tox 89µM, NIH3T3 tox inconclusive
C=CCNC(=O)[C@@H]1Cc2cn(Cc3ccncc3)c3cccc(c23)[C@H](CC(C)C)N1	HEK293 tox 35.5µM, NIH3T3 tox inconclusive
CC(C)NC(=O)N1CC(Oc2cccc(-c3nc(-c4ccccc4)no3)c2)C1	HEK293 tox inconclusive, NIH3T3 tox inconclusive
CCOC(=O)C1(Cc2ccccc2C)CCCN(C(=O)c2cc[n+]([O-])cc2)C1 (centres undefined)	none
CN1C(=O)CCC2(CNC(=O)CCc3nc4ccccc4[nH]3)CCC=C12 (centres undefined)	none
O=C(Cn1ccn2nc3c(c2c1=O)CCCC3)Nc1ccccc1	HEK293 tox inconclusive
C[S+](=O)([O-])c1ccc(-c2nnc3ccc(C(=O)NCC4CC4)cn23)cc1	none (no result: hNpr1 antagonist, Luciferase inh)
Cn1ncc2c(C(=O)N3CCC(Cc4ccccc4)CC3)cc(-c3ccccc3C(F)(F)F)nc21	HEK293 tox 40µM, NIH3T3 tox 28µM (no result: hNpr1 antagonist, Luciferase inh)
O=C(C1CC1)N1CCOc2ccc(CN3CCc4ccccc4C3)cc2C1	hNpr1 antagonist inconclusive, HEK293 tox 40µM
COc1cccc(-c2cn3c(n2)N(C(=O)c2cccs2)CCC3)c1	Luciferase inh 35µM, HEK293 tox inconclusive
CCOC(=O)c1cccc(NC(=O)N2CC[C@@H](CC(=O)NCc3ccc(OC)c(OC)c3)[C@@H](CC)C2)c1	none
COC[C@@H]1CN(Cc2ccc3cc[nH]c3c2)C[C@H]1c1nc(C)no1	none
COc1ccc(CN2C(=O)[C@@H]3C[C@@H](CN3C(C)C)Oc3ccccc32)cc1	none
O=C1CC2(CCN(CC3CCCC3)C2)Nc2ccccc2N1 (centres undefined)	none (no result: hNpr1 antagonist, Luciferase inh)
Cc1nc(N2CCCCC2)n(CC(=O)Nc2ccc(F)cc2)c(=O)c1C	HEK293 tox inconclusive, NIH3T3 tox inconclusive
Cc1ccc(-c2noc([C@@H]3C[C@H](NS(=O)(=O)c4ccc(F)cc4)CN3C)n2)cc1	Luciferase inh 44.7µM, HEK293 tox inconclusive, NIH3T3 tox inconclusive
Cc1ccc(OCC(=O)N2CCOc3ccc(CN4CCc5ccccc5C4)cc3C2)cc1	HEK293 tox inconclusive, NIH3T3 tox 40µM
Cc1noc([C@@H]2CN(Cc3ccccc3OC(C)C)C[C@H]2CO)n1	none
CCOc1cc(-c2noc(-c3nnn4c3COC(c3ccc(F)cc3)C4)n2)ccc1OC (centres undefined)	none
COc1ccccc1-n1c(=O)c(C(=O)N2CCN(C(=O)Nc3ccc(Cl)cc3)CC2)nc2cccnc21	none (no result: hNpr1 antagonist, Luciferase inh)
COc1ccccc1-c1cc2[nH]ccc2c(C(=O)NCc2c(C)cc(C)[nH]c2=O)n1	HEK293 tox inconclusive, NIH3T3 tox inconclusive
COc1ccc(C(=O)NC[C@H]2Cn3c(-c4ccc(Cl)cc4)cnc3CO2)cc1	hNpr1 antagonist inconclusive, Luciferase inh inconclusive, HEK293 tox 100µM, NIH3T3 tox inconclusive
COc1cccc(-c2cn3c(n2)N(C(=O)C2CCC2)CCC3)c1	Luciferase inh inconclusive, HEK293 tox inconclusive
COCCN[C@H]1[C@@H]2OC[C@@H](O2)[C@@H](NCc2ccc(OC(F)(F)F)cc2)[C@@H]1O	none
Cc1ncsc1CN1CC(Oc2cccc(C(=O)NCC3CC3)c2)C1	HEK293 tox inconclusive
Cc1nnc2ccc(N3CCN(C(=O)Cc4ccc(C(F)(F)F)cc4)CC3)nn12	HEK293 tox inconclusive (no result: hNpr1 antagonist, Luciferase inh)
COc1ccc(-c2ccc(C(=O)N3CCN(C(=O)c4ccc(C(F)(F)F)cc4)CC3)cc2)nn1	none (no result: hNpr1 antagonist, Luciferase inh)
Cc1c(O)cccc1C(=O)N1CCCN(Cc2ccc(F)cc2)C(C(C)C)C1 (centres undefined)	HEK293 tox 45µM, NIH3T3 tox inconclusive
Cc1cccc(CN2CCCC(O)(CN3CCC(C)CC3)C2=O)c1 (centres undefined)	none
COc1ccccc1Nc1ccnc(N2CCN(C(=O)Nc3ccc(Cl)cc3)CC2)n1	HEK293 tox 40µM, NIH3T3 tox 40µM (no result: hNpr1 antagonist, Luciferase inh)
C1=C(c2nc(-c3ccncc3)cc3c2ccn3Cc2cccnc2)CCOC1	HEK293 tox inconclusive, NIH3T3 tox 22µM
COc1cc(F)ccc1-c1cc(C(=O)NCc2c(C)cc(C)[nH]c2=O)c2c(c1)N(C(C)C)CCO2	HEK293 tox 45µM, NIH3T3 tox 40µM
COc1ccc(-c2ccnc3nc(CCc4ccc(OC)c(OC)c4)nn23)c(F)c1	HEK293 tox 45µM
O=C(NCCCc1ccccc1)c1cn2cc(-c3ccc(F)cc3)sc2n1	HEK293 tox inconclusive, NIH3T3 tox 20µM (no result: hNpr1 antagonist, Luciferase inh)
O=[S+]1([O-])NC2(CCCN(Cc3ccccc3)C2)CNc2ccccc21 (centres undefined)	HEK293 tox inconclusive
c1ccc(-c2cc3c(cn2)NCCN(Cc2ccccn2)C3)cc1	HEK293 tox inconclusive
CCNC(=O)c1cccc2c1CCN2C(=O)Nc1ccc(C)cc1	hNpr1 antagonist 2.2µM, Luciferase inh 0.28µM, HEK293 tox inconclusive, NIH3T3 tox inconclusive
COc1ccc(C(=O)NC2CCN(c3cc(-c4ccccc4)[nH]n3)CC2)c(OC)c1	HEK293 tox 79.4µM, NIH3T3 tox inconclusive
O=c1cc2c(nn1Cc1ccc(OC(F)(F)F)cc1)CCCCC2	HEK293 tox 45µM, NIH3T3 tox inconclusive
Cc1noc2c(-c3cccnc3NCc3cccnc3)cc(-c3ccccc3)nc12	HEK293 tox inconclusive, NIH3T3 tox inconclusive
COc1ncccc1-c1cnc2n[nH]c(-c3ccccc3)c2n1	HEK293 tox 71µM, NIH3T3 tox 50µM
Cc1cc(C)c(S(=O)(=O)NCCn2c(C)cnc2C2CC2)cc1C	NIH3T3 tox inconclusive
Cc1cc(C)c(CNC(=O)c2cc(-c3ccccc3C)cc3ncn(C)c23)c(=O)[nH]1	HEK293 tox 112µM, NIH3T3 tox inconclusive
